About 14,000 (4.5%) of roughly 310,000 compounds showed an effect of 50% or more. Effects have a minus sign here. The sample as a whole holds a higher share of strong results than the screen did.
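Also: peak tail current of the secondary pulse compared with the same well before compound.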

Sequence of human ether-à-go-go-related gene (hERG) potassium channel (Q12809 whole entry, looked up): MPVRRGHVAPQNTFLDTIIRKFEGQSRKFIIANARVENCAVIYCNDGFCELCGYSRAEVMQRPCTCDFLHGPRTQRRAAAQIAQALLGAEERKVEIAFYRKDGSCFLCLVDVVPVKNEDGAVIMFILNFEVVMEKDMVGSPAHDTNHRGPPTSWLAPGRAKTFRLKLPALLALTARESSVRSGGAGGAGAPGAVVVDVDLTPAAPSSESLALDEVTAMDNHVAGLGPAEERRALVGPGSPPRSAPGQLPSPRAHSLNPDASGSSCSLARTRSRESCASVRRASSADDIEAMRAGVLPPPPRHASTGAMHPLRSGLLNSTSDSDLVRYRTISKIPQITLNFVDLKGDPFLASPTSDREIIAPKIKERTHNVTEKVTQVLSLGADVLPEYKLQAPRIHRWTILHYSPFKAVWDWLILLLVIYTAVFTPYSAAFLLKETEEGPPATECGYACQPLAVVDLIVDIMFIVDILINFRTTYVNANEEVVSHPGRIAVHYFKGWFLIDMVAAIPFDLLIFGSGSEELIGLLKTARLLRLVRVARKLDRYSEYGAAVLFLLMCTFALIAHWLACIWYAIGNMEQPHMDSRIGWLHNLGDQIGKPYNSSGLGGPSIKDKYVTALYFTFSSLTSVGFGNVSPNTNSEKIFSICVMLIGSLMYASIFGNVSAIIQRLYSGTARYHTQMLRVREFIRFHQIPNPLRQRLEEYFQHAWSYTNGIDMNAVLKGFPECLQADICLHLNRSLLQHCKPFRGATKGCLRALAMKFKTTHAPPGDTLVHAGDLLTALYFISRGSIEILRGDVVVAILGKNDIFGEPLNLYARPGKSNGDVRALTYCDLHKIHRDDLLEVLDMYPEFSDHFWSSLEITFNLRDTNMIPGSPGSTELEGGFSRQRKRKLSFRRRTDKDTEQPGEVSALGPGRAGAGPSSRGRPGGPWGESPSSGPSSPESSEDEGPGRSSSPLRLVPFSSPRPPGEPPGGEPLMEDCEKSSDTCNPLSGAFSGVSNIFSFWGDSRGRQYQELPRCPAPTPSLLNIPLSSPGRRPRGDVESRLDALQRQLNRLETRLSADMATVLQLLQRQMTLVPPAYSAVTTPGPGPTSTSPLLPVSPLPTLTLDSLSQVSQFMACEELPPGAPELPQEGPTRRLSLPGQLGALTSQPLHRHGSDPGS

This test has as its target human ether-à-go-go-related gene (hERG) potassium channel (human, UniProt Q12809). In words: primary screen, population patch clamp on CHO cells stably expressing hERG; higher = less effect of the substance.
As for `COCCn1c(C)cc(/C=N/NC(=O)c2cc3ccccc3cc2O)c1C`, the “hERG current change (%, negative = inhibition) at 10uM” value was 10.3%.

`O=C(NCC(O)c1ccc([N+](=O)[O-])cc1)c1cccc(S(=O)(=O)N2CCOCC2)c1` (centres unmarked): the “hERG current change (%, negative = inhibition) at 10uM” value is recorded as -13%.

On to `O=C(CN1Cc2ccccc2C1=O)Nc1ccc2c(c1)OCCO2`, for which the “hERG current change (%, negative = inhibition) at 10uM” value was 3.26%.

On to `CCOc1ccccc1NC(=O)CCC(=O)Nc1ccc2nc(N3CCN(C)CC3)cc(C)c2c1`, for which the “hERG current change (%, negative = inhibition) at 10uM” value stood at 3.51%.

`CC(OC(=O)c1cccc(S(=O)(=O)Nc2ccccc2F)c1)C(=O)NCc1ccc2c(c1)OCO2` (centres unmarked): the “hERG current change (%, negative = inhibition) at 10uM” value is listed as 12.8%.

For `CCOC(=O)N1CCN(Cc2nc3cc(NC(C)=O)ccc3n2CC)CC1`, the “hERG current change (%, negative = inhibition) at 10uM” value was 14.9%.

`CCOc1ccc2nc(NCCNC(=O)CC)c(C#N)cc2c1`: the “hERG current change (%, negative = inhibition) at 10uM” value was -12%.

`Cc1ccc(OCC(=O)N(Cc2cccs2)C2CCS(=O)(=O)C2)cc1` (centres unmarked): the “hERG current change (%, negative = inhibition) at 10uM” value stood at -8.3%.

Turning to `COc1cccc(C(=O)C2CCCN(Cc3cccn3-c3cccnc3)C2)c1` (centres unmarked), the “hERG current change (%, negative = inhibition) at 10uM” value was -29%.

As to `O=C(C1=C[C@H](c2coc3ccccc3c2=O)C[C@H](OCc2ccc(CO)cc2)O1)N1CCN(Cc2ccc3c(c2)OCO3)CC1`, the “hERG current change (%, negative = inhibition) at 10uM” value is on record as -57.2%.

Turning to `COc1ccccc1-n1c(O)c(C=NCc2ccccn2)c2ccccc2c1=O`, the “hERG current change (%, negative = inhibition) at 10uM” value is reported as -8.58%.

With `CCN(CC)Cc1c(C(=O)N/N=C/c2c(Cl)cccc2Cl)nnn1-c1nonc1N`, the “hERG current change (%, negative = inhibition) at 10uM” value was 11.8%.

Take `CCCSc1nnc2nc3c(nn12)c1ccccc1n3C`: the “hERG current change (%, negative = inhibition) at 10uM” value is recorded as -49.7%.

Take `O=c1c2ccccc2oc2ccc(NCCCn3ccnc3)cc12`: the “hERG current change (%, negative = inhibition) at 10uM” value is listed as 9.83%.

As for `COc1ccc(OCC#CCN2CCC(C)CC2)cc1.O=C(O)C(=O)O`, the “hERG current change (%, negative = inhibition) at 10uM” value is given as -11.4%.

Regarding `Cc1cc(NC(=O)CSc2nc(=O)n(CCCN(C)C)c3c2CCCC3)no1`, the “hERG current change (%, negative = inhibition) at 10uM” value was found to be -7.06%.

`CN(c1ccc(OCC(=O)OCC(=O)Nc2c(F)c(F)c(F)c(F)c2F)cc1)S(=O)(=O)c1ccc(F)cc1`: the “hERG current change (%, negative = inhibition) at 10uM” value is listed as 8.61%.

With `Cl.NCC(c1ccccc1)(c1ccccc1)c1ccccc1`, the “hERG current change (%, negative = inhibition) at 10uM” value worked out at -15.5%.

Regarding `CCCCCCn1c(CN2CCCCC2C)nc2c1c(=O)n(C)c(=O)n2C` (centres unmarked), the “hERG current change (%, negative = inhibition) at 10uM” value is recorded as -60.5%.

Take `CCOc1ccc(CNn2nnnc2N)cc1`: the “hERG current change (%, negative = inhibition) at 10uM” value is listed as -6.35%.

As for `O=C(c1cc(-c2cccc(Cl)c2)nc2ccccc12)N1CCCC1`, the “hERG current change (%, negative = inhibition) at 10uM” value is reported as -40.2%.

For `Cc1cccc(CN2CCCC(C(=O)c3ccc4c5c(cccc35)CC4)C2)n1` (centres unmarked), the “hERG current change (%, negative = inhibition) at 10uM” value is on record as -40.7%.

For the molecule `CCOc1ccc(C(=O)CCN2CCCCC2)cc1`, the “hERG current change (%, negative = inhibition) at 10uM” value was -19.7%.

Regarding `CC1(C)CC(O)C(C)(C)N1O` (centres unmarked), the “hERG current change (%, negative = inhibition) at 10uM” value was 3.9%.

With `CCCn1c(N2CCN(C(=O)NCc3ccccc3)CC2)nc2ccccc21`, the “hERG current change (%, negative = inhibition) at 10uM” value is -67.9%.

For the molecule `C/C(Cn1cnc([N+](=O)[O-])n1)=N\NC(=O)c1ccccc1O`, the “hERG current change (%, negative = inhibition) at 10uM” value is on record as 8.06%.

In the case of `CN1CCN(c2ccccc2NC(=O)Cc2cn(C)c3ccccc23)CC1`, the “hERG current change (%, negative = inhibition) at 10uM” value was -59.5%.

Regarding `CC(C)(C)c1ccc(OCC(=O)Nc2ccncc2)cc1`, the “hERG current change (%, negative = inhibition) at 10uM” value turned out to be 8.71%.

Take `COc1ccc(-c2cn3cccc(C)c3n2)cc1F`: the “hERG current change (%, negative = inhibition) at 10uM” value is -61.7%.

For the molecule `O=C1CC(N2CCN(c3ccc(O)cc3)CC2)C(=O)N1Cc1cccs1` (centres unmarked), the “hERG current change (%, negative = inhibition) at 10uM” value is reported as -7.15%.

On to `O=C(CSc1nc2nccnc2c(=O)n1Cc1cccs1)Nc1ccccc1`, for which the “hERG current change (%, negative = inhibition) at 10uM” value is on record as -74.9%.

As for `CNC(=O)COc1ccc(S(=O)(=O)Nc2ccccc2)cc1`, the “hERG current change (%, negative = inhibition) at 10uM” value worked out at 14.4%.

In the case of `O=C(Nc1cccc(-c2cccc(Cl)c2)c1)C1CCN(Cc2ccon2)CC1`, the “hERG current change (%, negative = inhibition) at 10uM” value was -52.7%.

As for `O=C(COc1cccc2c1CCN(Cc1ccccc1)C2=O)NCc1ccco1`, the “hERG current change (%, negative = inhibition) at 10uM” value is -70.3%.

As for `COc1ccccc1CC(=O)NC1CCCc2ccccc21` (centres unmarked), the “hERG current change (%, negative = inhibition) at 10uM” value is on record as -32.8%.

In the case of `Cc1cccc(NCc2ccccc2)c1`, the “hERG current change (%, negative = inhibition) at 10uM” value is on record as 5.29%.

With `Cc1ccc(C(=O)N2CCC3(CC2)NCCc2[nH]cnc23)cc1`, the “hERG current change (%, negative = inhibition) at 10uM” value is listed as -53.9%.

Consider `CC(C)Oc1ccc(C(=O)NCC(=O)OCC(=O)N(C)Cc2cccs2)cc1`, for which the “hERG current change (%, negative = inhibition) at 10uM” value is listed as -15.9%.

As for `CN1CCc2c(sc(NC(=O)c3cc(Cl)sc3Cl)c2C(N)=O)C1.Cl`, the “hERG current change (%, negative = inhibition) at 10uM” value is given as -59.8%.

Take `Cc1cccc2sc(NC(=O)CN(C)S(=O)(=O)c3ccc(Br)s3)nc12`: the “hERG current change (%, negative = inhibition) at 10uM” value is -2.49%.

With `O=S(=O)(c1cccc2nsnc12)N1CCc2ccccc2C1`, the “hERG current change (%, negative = inhibition) at 10uM” value is on record as -34.8%.

For `C/C(=N\O)c1c(O)cc(-c2ccccc2)n(-c2ccccc2)c1=O`, the “hERG current change (%, negative = inhibition) at 10uM” value was 8.56%.

`COc1ccc(-c2csc(N(CCCN(C)C)C(=O)c3ccccc3F)n2)cc1.Cl`: the “hERG current change (%, negative = inhibition) at 10uM” value is -35.3%.

As for `COC(=O)c1ccc(-n2nnnc2SCC(=O)Nc2cc(OC)ccc2OC)cc1`, the “hERG current change (%, negative = inhibition) at 10uM” value is given as 2.37%.

For the origin of these results see paper PMC4336329 (PLoS ONE, 2015).
